Test results taken from PubChem BioAssay (NCATS).
Where “and” joins values, the source holds several entries; their conditions need not be identical. Equal entries are not always repeated. Records with an inconclusive call do not appear. Entries that show only a call come without a potency. Where a structure was tested more than once in an assay, its records may differ in their call. Values without a mark were called inactive. Calls of active or inactive are those of the source. Calls follow the shape of the dose curve; as a rule, active = well fitted inhibition curve with a large enough effect; inconclusive = small, poorly fitted or top-dose-only effect; inactive = flat fitted curve, though single readings scatter.

Columns and labels:
CRL-7250 [1] = experiment: Cytotoxic Profiling of Annotated Libraries Using Quantitative High-Throughput Screening (AID 1296008); conditions: Five cell lines viability, CellTiter-Glo ATP luminescence, 48-72 h; max response: active compounds read low; also: potency is read from the fitted curve at half-maximal effect
Summary of the method: (§1)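 Cytotoxicity was measured as CellTiter-Glo ATP luminescence, read after 10 min at room temperature. Compound treatment of the cells lasted 48 or 72 hr at 37 degrees Celsius in a qHTS format.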

HEK293 = experiment: as above; conditions: Five cell lines viability, CellTiter-Glo ATP luminescence, 48-72 h; max response: active compounds read low
Summary of the method: as §1

HaCat [2] = experiment: as above; conditions: Five cell lines viability, CellTiter-Glo ATP luminescence, 48-72 h; max response: active compounds read low
Summary of the method: as §1

KB-3-1 = experiment: as above; conditions: Five cell lines viability, CellTiter-Glo ATP luminescence, 48-72 h; max response: active compounds read low
Summary of the method: as §1

NIH3T3 = experiment: as above; conditions: Five cell lines viability, CellTiter-Glo ATP luminescence, 48-72 h; max response: active compounds read low
Summary of the method: as §1

HEK293T = experiment: qHTS assay to identify novel small-molecules to repurpose for Merkel cell carcinoma treatment (AID 1296009); conditions: MCC and control cell lines, CellTiter-Glo viability, 72 h; at 44.8 µM (top of the series)
Summary of the method: (§2)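 72 hr, 37 degree celsius; NPC 8-pt / MIPE 11-pt dose response; compound pinned in DMSO; CellTiter-Glo, 10 min RT, luminescence; normalized to no-cell and DMSO controls.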

N140 = experiment: qHTS profiling for inhibitors of Plasmodium falciparum proliferation (AID 504749); also: potency is read from the fitted curve at half-maximal effect; conditions: P. falciparum in erythrocytes, SYBR Green DNA, 72 h; series mostly up to 28.7 µM
Summary of the method: (§3)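 Infected RBCs, 0.3% parasitemia/2.5% Hct final; cpd 72 h, 37 C, 5% CO2; lysis buffer with saponin/triton/SYBR Green I, o/n RT dark; FI 485/535; norm. to artemisinin (0.29 uM) and DMSO.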

P93_24 = experiment: as above; conditions: P. falciparum in erythrocytes, SYBR Green DNA, 72 h; series mostly up to 28.7 µM
Summary of the method: as §3

P94_40 = experiment: as above; conditions: P. falciparum in erythrocytes, SYBR Green DNA, 72 h; series mostly up to 28.7 µM
Summary of the method: as §3

PAD = experiment: as above; conditions: P. falciparum in erythrocytes, SYBR Green DNA, 72 h; series mostly up to 28.7 µM
Summary of the method: as §3

PC15 = experiment: as above; conditions: P. falciparum in erythrocytes, SYBR Green DNA, 72 h; series mostly up to 28.7 µM
Summary of the method: as §3

PC26 = experiment: as above; conditions: P. falciparum in erythrocytes, SYBR Green DNA, 72 h; series mostly up to 28.7 µM
Summary of the method: as §3

PC49 = experiment: as above; conditions: P. falciparum in erythrocytes, SYBR Green DNA, 72 h; series mostly up to 28.7 µM
Summary of the method: as §3

SC27B = experiment: as above; conditions: P. falciparum in erythrocytes, SYBR Green DNA, 72 h; series mostly up to 28.7 µM
Summary of the method: as §3

TAB109 = experiment: as above; conditions: P. falciparum in erythrocytes, SYBR Green DNA, 72 h; series mostly up to 28.7 µM
Summary of the method: as §3

TAB113 = experiment: as above; conditions: P. falciparum in erythrocytes, SYBR Green DNA, 72 h; series mostly up to 28.7 µM
Summary of the method: as §3

TAB165 = experiment: as above; conditions: P. falciparum in erythrocytes, SYBR Green DNA, 72 h; series mostly up to 28.7 µM
Summary of the method: as §3

W2 = experiment: as above; conditions: P. falciparum in erythrocytes, SYBR Green DNA, 72 h; series mostly up to 28.7 µM
Summary of the method: as §3

CRL-7250 [3] = experiment: qHTS assay to identify novel small-molecules to repurpose for Merkel cell carcinoma treatment (AID 1296009); conditions: MCC and control cell lines, CellTiter-Glo viability, 72 h; series mostly up to 44.8 µM
Summary of the method: as §2

HACAT [4] = experiment: as above; conditions: MCC and control cell lines, CellTiter-Glo viability, 72 h; at 44.8 µM (top of the series) unless noted
Summary of the method: as §2
Also: nearly all actives have a fitted effect of over 60% in size.

Cc1cccc(C)c1NC(=O)CN1CCCC1=O
max response (CRL-7250 [1]): 0.285% and 2.07% | max response (HEK293): 2.15% | outcome (HEK293): inactive | max response (HaCat [2]): 3.48% and 0.767% | max response (KB-3-1): -16.8% and -6.89% | max response (NIH3T3): 1.47% and -1.95% | outcome (HEK293T): inactive

Oc1cccc2cccnc12
Potency (N140): inactive | Potency (P93_24): inactive | Potency (P94_40): inactive | Potency (PAD): inactive | Potency (PC15): inactive | Potency (PC26): inactive | Potency (PC49): inactive | Potency (SC27B): inactive | Potency (TAB109): inactive | Potency (TAB113): inactive | Potency (TAB165): inactive | Potency (W2): inactive | max response (CRL-7250 [1]): 3.76% | Potency (HEK293): 13700 nM (active) | max response (HEK293): -0.236% | max response (HaCat [2]): 4.28% | max response (KB-3-1): 22% and 11.8% and -4.11% | Potency (NIH3T3): 19300 nM (active) | max response (NIH3T3): 4.09%

c1ccc2c(c1)Nc1ccccc1S2
Potency (N140): inactive | Potency (PC49): inactive | Potency (SC27B): inactive | Potency (TAB113): inactive | Potency (W2): 3380 nM (active) | outcome (CRL-7250 [1]): inactive | max response (HEK293): -4.55% | max response (HaCat [2]): -0.234% | outcome (HaCat [2]): inactive | max response (KB-3-1): 3% and -4.89% | max response (NIH3T3): -3.03% and 0.216% | outcome (CRL-7250 [3]): inactive | outcome (HACAT [4]): inactive

COC[C@H]1OC(=O)c2coc3c2[C@@]1(C)C1=C(C3=O)C2CCC(=O)[C@@]2(C)C[C@H]1OC(C)=O (stereo partly specified)
max response (CRL-7250 [1]): -6.6% | max response (HEK293): -95.7% and 0.842% | max response (HaCat [2]): -21.4% | outcome (HaCat [2]): inactive | max response (KB-3-1): -5.47% | outcome (KB-3-1): inactive | outcome (HACAT [4]): inactive

Clc1ccc(COC(Cn2ccnc2)c2ccc(Cl)cc2Cl)cc1 (stereo unspecified)
Potency (N140): 1580 nM (active) | Potency (P93_24): 1120 nM (active) | Potency (P94_40): 2000 nM (active) | Potency (PAD): 2510 nM (active) | Potency (PC15): 2820 nM (active) | Potency (PC26): 1900 nM (active) | Potency (PC49): 8910 nM (active) | Potency (SC27B): 2510 nM (active) | Potency (TAB109): 2510 nM (active) | Potency (TAB113): 2820 nM (active) | Potency (TAB165): 708 nM (active) | Potency (W2): 1200 nM (active) | max response (CRL-7250 [1]): 1.02% | outcome (CRL-7250 [1]): inactive | max response (HEK293): -1.16% | max response (HaCat [2]): -11% | max response (KB-3-1): -10.4% and -10.7% | outcome (CRL-7250 [3]): inactive

CCCC(C)(COC(N)=O)COC(=O)NC(C)C (stereo unspecified)
Potency (N140): inactive | Potency (P93_24): inactive | Potency (P94_40): inactive | Potency (PAD): inactive | Potency (PC15): inactive | Potency (PC26): inactive | Potency (PC49): inactive | Potency (SC27B): inactive | Potency (TAB109): inactive | Potency (TAB113): inactive | Potency (TAB165): inactive | Potency (W2): inactive | outcome (CRL-7250 [1]): inactive | max response (HEK293): 0.0303% | outcome (HEK293): inactive | max response (HaCat [2]): -8.86% and 1.84% | max response (KB-3-1): -16.5% | outcome (KB-3-1): inactive | max response (NIH3T3): -10.4% | outcome (NIH3T3): inactive | outcome (CRL-7250 [3]): inactive | outcome (HEK293T): inactive
